In PubChem BioAssay (EPA / NIEHS) one finds AC50 and outcome data, which are given here for three compounds.

Inconclusive results are not listed. The source made the active and inactive calls. How the source made its calls: active means hit-call score of the fitted dose curve at least 0.9, where 1 is the maximum; inconclusive means response in the unintended direction; inactive means score below 0.9.

The nature of test [1]: NVS_GPCR_bNPY_NonSelective: NovaScreen (NVS) G Protein-Coupled Receptor Assay for bovine Neuropeptide Y (NPY) Receptor, Non-selective Binding (AID 2283245). An outline of the steps: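 Displacement of radioligand from bovine hippocampal membrane receptors, read by filtration and scintillation counting after 1 hour. Concentration-response to a top of 50 uM followed a 25 uM duplicate primary screen. Loss of signal versus DMSO.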

For test [2], the system named is bovine Histamine 1 Receptor (H1), gene 281231. Kind of test: NVS_GPCR_bH1: NovaScreen (NVS) G Protein-Coupled Receptor Assay for bovine Histamine 1 Receptor (H1) (AID 2283246). Put shortly:
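Hits from a 25 uM duplicate primary screen were retested in concentration series (top 50 uM); binding measured as scintillation-counted displacement of radioligand from bovine cerebellar membranes after 1 h, normalised to DMSO.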

As usually defined, the AC50 is the midpoint of the concentration-response curve, whichever way the signal moves. For `CC(=O)[O][Hg][c]1ccccc1`, in test [1], the half-maximal activity concentration (AC50) was 4.57 µM (active).
On to `C=C(C)C(=O)[O][Sn]([CH2]CCC)([CH2]CCC)[CH2]CCC`, for which the AC50 in test [1] was 2.56 µM (active).
As for `C[C@@H]1C[C@@H]([C@H](O)CC2CC(=O)NC(=O)C2)C(=O)[C@@H](C)C1`, in test [2], the outcome was inactive.
